Shown are actives, neighbours in structure and some others; about 7.3% of the full set was active somewhere.
HCV inhibitor: qHTS Assay for Inhibitors of Hepatitis C Virus (HCV). 340,000 tested, 3.4% active. Huh7.5.1 HCVcc-Cre infection, luciferase reporter, 44 h. Potency, µM (series often up to 41.8 µM), inactives show at the highest dose activity change, negative = inhibition, most hits filed as inhibitors; further: potency means the concentration at half of the fitted maximal effect
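Luciferase read-out (15 sec integration) after a 15 min room-temperature substrate step quantifies HCVcc-Cre infection. Cells, 1,000 per well, had compound added 4 h post-plating, then virus at ~0.5 moi, and were cultured 44 h.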
AmpC inh detg: qHTS Inhibitors of AmpC Beta-Lactamase (assay with detergent). P00811. AmpC hydrolysis of nitrocefin, absorbance 480 nm, 0.01% Triton. Potency, µM (top dose mostly 114 µM), inactives show at the highest dose activity change, negative = inhibition, hits mostly inhibitors. 370,000 tested, 0.041% active. AID 485294, 2010;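 further: potency means the concentration at half of the fitted maximal effect; 0% = no-compound wells and -100% = no-enzyme wells; nearly all actives have a fitted effect of over 25% in size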
Target sequence (P00811 whole entry, looked up): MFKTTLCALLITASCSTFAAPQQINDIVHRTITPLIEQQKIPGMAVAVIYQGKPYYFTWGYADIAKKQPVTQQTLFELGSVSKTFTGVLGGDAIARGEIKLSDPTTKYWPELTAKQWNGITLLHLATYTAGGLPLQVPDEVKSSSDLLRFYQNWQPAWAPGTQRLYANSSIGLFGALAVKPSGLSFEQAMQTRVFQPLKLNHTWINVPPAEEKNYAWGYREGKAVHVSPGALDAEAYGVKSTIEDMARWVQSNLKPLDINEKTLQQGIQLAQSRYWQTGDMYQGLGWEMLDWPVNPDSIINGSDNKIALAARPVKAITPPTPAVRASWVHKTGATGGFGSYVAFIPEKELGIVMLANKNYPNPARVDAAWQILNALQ
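20 mM phosphate pH 7.0 + 0.01% (detergent screen) or 0.0001% Triton X-100; 5.3 nM AmpC reagent; cpd preinc 15 min RT; nitrocefin (800 uM stock) to start; A480 q20 s × 4 min; Activity was normalised to no-enzyme and no-compound control wells.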
HCMV inh: qHTS Assay for inhibitors of the human cytomegalovirus (HCMV) | HFF cells, HCMV-luciferase reporter, 72 h; hits give low values | activity change, negative = inhibition, % at 57.5 µM | AID 1259415, 2018 | 410,000 tested, 4.5% active; in the data active means activity change below about -60%; inconclusive means no clear call, values can overlap the other calls; inactive means above about -39%
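Cell-based, HFFs, 1000 cells/well, 16 h 37C; cpds in DMSO + HCMV-luc, MOI 1 PFU/cell; 72 h 37C; OneGlo luminescence after 5 min RT; norm. to buffer vs Salinomycin 10uM.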
FMDV antiviral: High Throughput Screening for Foot and Mouth Disease Virus Antivirals; FMDV antiviral cell-based qHTS; Potency, µM (highest dose often 57.9 µM), without a hit: at the highest dose activity change, negative = inhibition, most hits filed as inhibitors; AID 1159524, 2015; 410,000 tested, 1.2% active; calls by dose curve; tested in HEK293T cells; further: read-out not given here; potency means the concentration at half of the fitted maximal effect; nearly all actives have a fitted effect of over 45% in size
AmpC no deterg: qHTS Inhibitors of AmpC Beta-Lactamase (assay without detergent); AmpC nitrocefin hydrolysis, absorbance 480 nm, 0.0001% Triton; Potency, µM (titrated, usually from 57.1 µM), without a hit: at the top dose activity change, negative = inhibition, usual class: inhibitors; 330,000 tested, 0.52% active;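 further: potency means the concentration at half of the fitted maximal effect; plate controls were no compound for no effect and no enzyme for full effect; nearly all actives have a fitted effect of over 20% in size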
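20 mM phosphate pH 7.0 + 0.01% (detergent screen) or 0.0001% Triton X-100; 5.3 nM AmpC reagent; cpd preinc 15 min RT; nitrocefin (800 uM stock) to start; A480 q20 s × 4 min; Activity was normalised to no-enzyme and no-compound control wells.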
* marks the source's active call; other numbers are inactive results; ! = not active in a repeat; [ ] = dose if it differs, or a comment. Unless noted, the call rests on the fitted dose curve; in most records, active means well fitted curve in the direction sought with a large enough effect; inconclusive means small, poorly fitted or top-dose-only effect, or another doubt; inactive means no such curve, though single readings can be large; an effect the other way counts as inactive or inconclusive. Unless noted, on the % scale 0 is the no-effect control and ±100 the full control effect.

Screening COc1ccccc1NC(=O)c1ccc(Cl)c(S(=O)(=O)NCc2ccco2)c1 returned HCV inhibitor inconclusive, AmpC inh detg 0.7%, HCMV inh 0.0, FMDV antiviral 21.0% and AmpC no deterg -19.8%.
For CCCc1nc2oc3c(NCCCN(C)C)ncnc3c2c2c1CCCC2 the results were HCV inhibitor -76.9%, AmpC inh detg -7.9%, HCMV inh -98.1*, FMDV antiviral 0.0% and AmpC no deterg 122.9%.
For Cc1n[nH]c(=O)c2c(NC(=O)COC(=O)/C=C/c3cccc(C(F)(F)F)c3)oc(C)c12 the results were HCV inhibitor -2.8%, AmpC inh detg inconclusive, HCMV inh 18.1, FMDV antiviral inconclusive and AmpC no deterg 18.9%.
`Cc1ccc2nc(-c3ccccc3)cn2c1` gave HCV inhibitor -8.9%, AmpC inh detg 4.0%, HCMV inh -65.8*, FMDV antiviral 1.78µM* and AmpC no deterg -13.7%.
Screening O=C(CC1SC(=O)N(c2ccccc2)C1=O)Nc1cccc2ccccc12 (stereo unspecified) returned HCV inhibitor 22.6%, AmpC inh detg -4.2%, HCMV inh 15.8, FMDV antiviral -13.7% and AmpC no deterg 17.8µM*.
For COc1cc(NC(=O)COc2cc(O)c3c(c2)OC(C)(C)CC3=O)cc(OC)c1 the results were HCV inhibitor 2.82µM*, AmpC inh detg inconclusive, HCMV inh -3.2, FMDV antiviral -32.9% and AmpC no deterg -32.0%.
Screening CCOc1ccc(S(=O)(=O)N2CCC(C(=O)NCc3cccnc3)CC2)cc1 returned HCV inhibitor -2.7%, AmpC inh detg 0.1%, HCMV inh 36.3, FMDV antiviral -16.2% and AmpC no deterg -1.3%.
Cc1ccc(NC(=O)NC(=O)CN2CCC(C(N)=O)CC2)c(C)c1 was read as HCV inhibitor 0.7%, AmpC inh detg -1.2%, HCMV inh 9.8, FMDV antiviral 44.2% and AmpC no deterg -18.0%.
Screening CCOC(=O)C1=C(C)NC(C)=C(C(=O)OC)C1c1cccc(Cl)c1Cl (stereo unspecified) returned HCV inhibitor 1.6%[8.37 µM], AmpC inh detg 2.1%, HCMV inh -67.8*, FMDV antiviral -5.5% and AmpC no deterg 22.5%.
Screening CC1CCCN(C(=O)CCS(=O)(=O)c2cc3c(cc2Cl)NC(=O)CO3)C1 (stereo unspecified) returned HCV inhibitor 14.9%, AmpC inh detg 3.4%, HCMV inh -12.6, FMDV antiviral -23.1% and AmpC no deterg -7.7%.
Screening CCOC(=O)c1c(C)[nH]c(C)c1S(=O)(=O)NCC1CCN(Cc2cccc(F)c2)CC1 returned HCV inhibitor -14.9%, AmpC inh detg 2.4%, HCMV inh -11.1, FMDV antiviral 14.0% and AmpC no deterg -5.4%.
For Cc1ccc(NC(=S)/N=C(\N)Nc2nc(C)c3ccccc3n2)cc1C the results were HCV inhibitor 11.2µM*, AmpC inh detg 7.0%, HCMV inh -34.7, FMDV antiviral -25.4% and AmpC no deterg -8.5%.
For O=C(CSc1nnc(NC2CCCCC2)s1)Nc1ccc2c(c1)C(=O)c1ccccc1C2=O the results were HCV inhibitor 10µM*, AmpC inh detg -2.6%, HCMV inh 105.7, FMDV antiviral 22.0% and AmpC no deterg -37.3%.
Screening Cc1ccc(S(=O)(=O)N2CCOCC2)cc1NC(=O)CN1CCN(c2ccc(O)cc2)CC1 returned HCV inhibitor 19.2%, AmpC inh detg -0.4%, HCMV inh -60.7*, FMDV antiviral inconclusive and AmpC no deterg 44.4%.
For NS(=O)(=O)c1ccc(N2CCN(S(=O)(=O)Cc3ccccc3)CC2)nc1 the results were HCV inhibitor 11.3%, HCMV inh 26.6, FMDV antiviral -6.9% and AmpC no deterg -17.8%.
O=C(NCC1CCCO1)c1cc2c([nH]c3ccccc32)c(-c2cccc(Cl)c2)n1 (stereo unspecified) was read as HCV inhibitor 1.26µM*, AmpC inh detg -8.1%, FMDV antiviral inconclusive and AmpC no deterg -11.7%.
CC(/C=N/NC(=O)c1ccc(Cn2cc([N+](=O)[O-])cn2)o1)=C\c1ccccc1 was read as HCV inhibitor -22.7%, AmpC inh detg 2.6%, HCMV inh 37.8, FMDV antiviral 7.1% and AmpC no deterg -28.0%.
For Cc1ccc(-c2c(C#N)c(N)n3c(nc4ccccc43)c2C#N)cc1 the results were HCV inhibitor inconclusive, AmpC inh detg 5.5%, HCMV inh -72.3*, FMDV antiviral inconclusive and AmpC no deterg -33.9%.
For CN(Cc1ccccc1F)C(=O)CCNC(=O)c1ccc(C(C)(C)C)cc1 the results were HCV inhibitor -15.0%, AmpC inh detg -2.7%, HCMV inh 46.9, FMDV antiviral 4.5% and AmpC no deterg 62.4%.
Screening Cc1sc2ncnc(NCc3cccnc3)c2c1C returned HCV inhibitor inconclusive, AmpC inh detg 4.1%, HCMV inh -61.1*, FMDV antiviral -15.7% and AmpC no deterg -20.6%.
`CCCCN1C(=O)C(O)(CC(=O)c2ccco2)c2cc(Br)ccc21` (stereo unspecified) gave HCV inhibitor 21.0%, AmpC inh detg inconclusive, HCMV inh -74.6*, FMDV antiviral -6.7% and AmpC no deterg -3.1%.
O=C(CC1(O)C(=O)N(CCc2ccccc2)c2ccccc21)c1ccccn1 (stereo unspecified) was read as HCV inhibitor 12.9%, AmpC inh detg 2.7%, HCMV inh -21.7, FMDV antiviral 11.4% and AmpC no deterg 20.5%.
CCCc1nnc(NC(=O)c2nc(S(=O)(=O)Cc3ccc(C)cc3)ncc2Cl)s1 was read as HCV inhibitor inconclusive, AmpC inh detg 20.1%, HCMV inh -106.5*!, FMDV antiviral 35.5µM* and AmpC no deterg 19.8%.
Screening COc1ccc(/C=N/Nc2ccc([N+](=O)[O-])cc2)cc1O returned HCV inhibitor -23.9%, AmpC inh detg -9.6%, HCMV inh 124.2, FMDV antiviral 10.6% and AmpC no deterg -41.3%.
C#CCNC(=O)C[C@H]1C[C@@]2(C(=O)OC)C(=C[C@H](C(C)(C)C)O[C@@H]2C)N(CCc2ccc(OC)c(OC)c2)C1=O was read as HCMV inh -30.5.
Cc1ccccc1OCC(=O)OCC(=O)Nc1cc(S(C)(=O)=O)ccc1Cl was read as HCV inhibitor 4.0%, AmpC inh detg -14.2%, HCMV inh 3.0, FMDV antiviral 6.0% and AmpC no deterg -16.5%.
`COc1ccc(NC(=O)CSc2nc3ccccc3n2Cc2cccc(OC)c2)cc1` gave AmpC inh detg 6.3%, HCMV inh -27.2 and FMDV antiviral -14.2%.
COc1ccccc1CNCCSc1nnnn1C was read as AmpC inh detg -3.8%, HCMV inh -2.9 and FMDV antiviral 2.3%.
Cc1ccc(C2=NN(C(=O)c3cccs3)C(c3ccccc3O)C2)cc1 (stereo unspecified) was read as HCV inhibitor 1.6%, AmpC inh detg -3.9%, HCMV inh -60.5*, FMDV antiviral 13.0% and AmpC no deterg 7.94µM*.
`CCc1ccc(NC(=O)N2c3ccccc3Sc3ccccc32)cc1` gave AmpC inh detg 10.8%, HCMV inh -17.4 and FMDV antiviral -13.6%.
CCOC(=O)C1(Cc2ccccc2)CCN(Cc2cn[nH]c2-c2ccccc2)CC1 was read as HCV inhibitor inconclusive, AmpC inh detg 4.3%, HCMV inh -77.8*, FMDV antiviral inconclusive and AmpC no deterg 65.5%.

Source: PubChem (National Center for Advancing Translational Sciences (NCATS))
